Results on 20 compounds are retold here after PubChem BioAssay (NCI).

Each structure is given as a SMILES string. This is part of a sample that, as a whole, favours compounds with a hit. Of some 79,000 tested, about 15% had one in any assay. Unmarked numbers belong to inactive results. Activity calls are given as the source filed them. No stated cut-off is given here; in the data, active means growth inhibition above about 70%; inactive means the rest.

Assay [1] in a line: NCI Yeast Anticancer Drug Screen. Data for the rad50 strain (AID 155).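 Further: 0% = growth of vehicle-only cultures of the same strain.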 Particulars: S. cerevisiae rad50 strain growth inhibition; at 50.0 µM; stronger effect = higher value. The method in brief: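 Inhibition values express reduced yeast growth in compound-treated cultures relative to vehicle-treated controls.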
A short description of assay [2]: NCI Yeast Anticancer Drug Screen. Data for the mec2-1 strain (AID 157). The settings on record: S. cerevisiae mec2-1 strain, at 50.0 µM, stronger effect = higher value. A digest of the protocol:
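Strain: mec2-1 (DNA repair/cell cycle alteration). Compound exposure, then growth measured; inhibition expressed relative to vehicle.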

Assay [3] in a line: NCI Yeast Anticancer Drug Screen. Data for the sgs1 mgt1 strain (AID 161).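 Further: 0% = growth of cultures given vehicle only.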 The settings on record: S. cerevisiae sgs1 mgt1 strain, at 50.0 µM, stronger effect = higher value. The method in brief:
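Inhibition of yeast growth, normalised to vehicle-treated controls, is reported for a strain bearing genetic alterations in DNA damage repair.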

The nature of assay [4]: NCI Yeast Anticancer Drug Screen. Data for the cln2 rad14 strain (AID 165).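 Further: 0% = growth equal to vehicle treated cultures.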 Particulars: S. cerevisiae cln2 rad14 strain, at 50.0 µM, stronger effect = higher value. The method in brief: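 Compounds are applied to the cln2 rad14 yeast strain, and growth is then compared with that of vehicle-treated cultures to give inhibition.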
Assay [5] can be described thus: NCI Yeast Anticancer Drug Screen. Data for the bub3 strain (AID 167). Particulars: S. cerevisiae bub3 mutant strain, at 50.0 µM, stronger effect = higher value. The method in brief:
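Steps: expose the mutant yeast strain to compound; grow alongside vehicle-treated cultures; measure growth; express inhibition against the vehicle cultures.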

The nature of assay [6]: NCI Yeast Anticancer Drug Screen. Data for the mlh1 rad18 strain (AID 175). The settings on record: S. cerevisiae mlh1 rad18 strain growth inhibition; at 50.0 µM; stronger effect = higher value. A digest of the protocol:
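Read-out is yeast growth inhibition, calculated against vehicle-only controls. The compound was applied to a strain engineered with DNA damage repair alterations.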

For `O=[N+]([O-])c1ccc2c(c1)Sc1ccccc1N2`, the growth inhibition in assay [1] is -16.8%; in assay [2], -14.4%; in assay [3] it was -26.7%; in assay [4] it was -21.8%; in assay [5], -25.2%; in assay [6] it was -22.6%.

Consider `COc1ccc(Cl)cc1C(c1cc(Cl)ccc1OC)C(Cl)(Cl)Cl`, for which the growth inhibition in assay [1] is -7.35%; in assay [2], -1.6%; in assay [3], -9.05%; in assay [4], -23.6%; in assay [5], -16.6%; in assay [6], -13.4%.

Consider `COc1ccc(C(=O)OCc2ccccc2CN2CCOCC2)cc1`, for which the growth inhibition in assay [1] is 0.75%; in assay [2], 12.5%; in assay [3] it was -8.45%; in assay [4], 30.3%; in assay [5], -4.9%; in assay [6], -26.4%.

Take `COc1ccc2c(c1OC)C(O)N1CCc3cc4c(cc3C1=C2C(=O)c1ccccc1)OCO4` (stereo not given): the growth inhibition in assay [1] is 6.75%; in assay [2] it was 14.2%; in assay [3], 0.5%; in assay [4], -5.3%; in assay [5], 28.1%; in assay [6], 22.8%.

`CCOc1ccc(C(=O)CCC(=O)Nc2ccc(Br)cc2)cc1`: the growth inhibition in assay [1] was 13.1%; in assay [2], 5.8%; in assay [3] it was 13.1%; in assay [4], -7.3%; in assay [5], 8.75%; in assay [6], 20.4%.

For `O=C(O)C(CCS)(c1ccccc1)c1ccccc1`, the growth inhibition in assay [1] is 17.2%; in assay [2], -5.7%; in assay [3], 0.3%; in assay [4], 20.2%; in assay [5] it was 2.15%; in assay [6], 2%.

Turning to `CCC(C)OC(=O)/C(Br)=C1/OC(=O)c2ccccc2-c2ccccc21` (stereo not given), the growth inhibition in assay [1] was -1.55%; in assay [2] it was -15.8%; in assay [3], -0.35%; in assay [4], -13.4%; in assay [5] it was -42.5%; in assay [6], -7.2%.

For `CC(C)(C)/C(CC(=O)CCC(=O)Nc1ccc(Cl)cc1)=N\NC(N)=S`, the growth inhibition in assay [1] is 11.7%; in assay [2], -6.75%; in assay [3] it was 19.1%; in assay [4], 9.75%; in assay [5], 1.65%; in assay [6], 20.8%.

Consider `Cc1cc(NCCN(C(C)C)C(C)C)nc(Nc2nc3ccc(Cl)cc3[nH]2)n1`, for which the growth inhibition in assay [1] is -13%; in assay [2], -16.5%; in assay [3], -10.2%; in assay [4] it was -45.2%; in assay [5] it was 1.95%; in assay [6] it was -44.5%.

`CCOC(=O)CSc1ncnc2nc[nH]c12`: the growth inhibition in assay [1] was 31.2%; in assay [2], -9.35%; in assay [3] it was -6%; in assay [4], 6.25%; in assay [5] it was 17%; in assay [6], 9.75%.

Turning to `CCN(CC)c1ccc(NCC(O)c2cc(Cl)ccc2OC)cc1` (stereo not given), the growth inhibition in assay [1] is -11.8%; in assay [2], -5.75%; in assay [3], 15.6%; in assay [4] it was 22.8%; in assay [5] it was -6.3%; in assay [6], -1.65%.

On to `Cc1ccc(N(C(=O)Nc2ccccc2)C2=NCC(C)S2)cc1C` (stereo not given), for which the growth inhibition was -29.5% in assay [1]; -17.9% in assay [2]; -37.4% in assay [3]; 2.5% in assay [4]; 39.3% in assay [5]; -39.6% in assay [6].

Consider `O=C(O)COc1ccccc1P(=O)(c1ccccc1)c1ccccc1`, for which the growth inhibition in assay [1] is 23.1%; in assay [2] it was 17.4%; in assay [3] it was 9.7%; in assay [4], 35.8%; in assay [5], 22.4%; in assay [6], 23%.

On to `O=C(CCCc1ccccn1)c1ccccc1`, for which the growth inhibition in assay [1] was 1.8%; in assay [2], 3.85%; in assay [3] it was 2.5%; in assay [4], 5.35%; in assay [5] it was -31.6%; in assay [6], -1.45%.

As to `Cc1ccc(C)c(NC(=O)Oc2cc(C)c(Cl)cc2C(C)C)c1`, the growth inhibition is 85.8% (active) in assay [1]; 99.2% (active) in assay [2]; 98.5% (active) in assay [3]; 72.8% (active) in assay [4]; 98.5% (active) in assay [5]; 98.8% (active) in assay [6].

Consider `Cc1cc(C(=O)/C=C(\C(=O)c2ccccc2)c2ccccc2)ccc1Cl`, for which the growth inhibition was 18.8% in assay [1]; 10.7% in assay [2]; 6.65% in assay [3]; -0.55% in assay [4]; 0.6% in assay [5]; 11.3% in assay [6].

For `Cn1c(=O)c2c(ncn2CCN2CCNCC2)n(C)c1=O`, the growth inhibition in assay [1] was 13.8%; in assay [2], -12.8%; in assay [3] it was 0.2%; in assay [4] it was -37.5%; in assay [5] it was 25.4%; in assay [6], 3.9%.

In the case of `CC(=O)c1ccc(C)cc1C`, the growth inhibition in assay [1] was 27.9%; in assay [2], 4.35%; in assay [3] it was 15.3%; in assay [4], 2.65%; in assay [5], 15.4%; in assay [6], 2.95%.

Regarding `Cn1ncc2c(Nc3cc(Cl)ccc3Cl)ncnc21`, the growth inhibition was -3.05% in assay [1]; -1.9% in assay [2]; 4.35% in assay [3]; -52.8% in assay [4]; 3.7% in assay [5]; -1.95% in assay [6].

With `COC(=O)NC(S(=O)(=O)O)S(=O)(=O)O`, the growth inhibition is 6.2% in assay [1]; 11.6% in assay [2]; 0.85% in assay [3]; 2.65% in assay [4]; 16.5% in assay [5]; 1.7% in assay [6].
